Compounds with a hit are over-represented: about 1.1% of the library has one in this group of screens.
KCNH2 WT inh: inhibitors of human wildtype KCNH2 potassium channel. AID 720551. activity change, % at 1.84 µM. U2OS, BacMam KCNH2, thallium flux FluxOr; stronger effect = lower value. Q12809. actives 0.37% (n = 340,000);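 active means maximum activity change below -70%; inconclusive means maximum activity change between -70% and -50%; inactive means maximum activity change above -50%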; further: on the % scale 0 is the no-effect control and ±100 the full control effect
Target sequence (Q12809 whole entry, looked up): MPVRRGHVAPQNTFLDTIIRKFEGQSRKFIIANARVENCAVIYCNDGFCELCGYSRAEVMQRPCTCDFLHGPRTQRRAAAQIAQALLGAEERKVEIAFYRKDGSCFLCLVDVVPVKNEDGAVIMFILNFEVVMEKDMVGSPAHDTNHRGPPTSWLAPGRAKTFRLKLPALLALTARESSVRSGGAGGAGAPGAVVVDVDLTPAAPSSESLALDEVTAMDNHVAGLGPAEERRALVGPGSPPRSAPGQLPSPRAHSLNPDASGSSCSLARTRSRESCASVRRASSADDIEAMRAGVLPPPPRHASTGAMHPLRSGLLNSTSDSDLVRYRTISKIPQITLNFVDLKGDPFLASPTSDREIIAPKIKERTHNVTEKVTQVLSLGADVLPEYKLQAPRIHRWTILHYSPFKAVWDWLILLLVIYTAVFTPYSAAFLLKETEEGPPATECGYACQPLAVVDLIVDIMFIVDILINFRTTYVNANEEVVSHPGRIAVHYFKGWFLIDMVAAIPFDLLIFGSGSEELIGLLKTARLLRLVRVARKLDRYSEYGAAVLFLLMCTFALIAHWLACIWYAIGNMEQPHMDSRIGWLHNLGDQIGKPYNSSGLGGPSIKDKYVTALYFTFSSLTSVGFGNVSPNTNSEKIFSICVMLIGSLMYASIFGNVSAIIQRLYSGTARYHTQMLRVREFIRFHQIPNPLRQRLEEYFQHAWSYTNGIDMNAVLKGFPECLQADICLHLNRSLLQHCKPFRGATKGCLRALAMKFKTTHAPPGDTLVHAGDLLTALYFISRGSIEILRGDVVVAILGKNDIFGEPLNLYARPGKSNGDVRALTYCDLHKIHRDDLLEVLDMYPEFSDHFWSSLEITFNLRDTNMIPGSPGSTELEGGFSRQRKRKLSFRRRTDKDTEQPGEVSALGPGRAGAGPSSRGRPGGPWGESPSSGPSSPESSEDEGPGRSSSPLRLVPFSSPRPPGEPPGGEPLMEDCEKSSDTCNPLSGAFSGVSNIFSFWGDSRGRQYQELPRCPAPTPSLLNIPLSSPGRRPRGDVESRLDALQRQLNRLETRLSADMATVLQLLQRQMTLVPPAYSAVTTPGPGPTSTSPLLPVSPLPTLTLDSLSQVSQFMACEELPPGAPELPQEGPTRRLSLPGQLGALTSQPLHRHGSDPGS
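U2OS cells were transduced with wild-type KCNH2 virus (2.03 x 10^8 / mL) for 4 h at room temperature, then cultured overnight at 37 C. Thallium flux was read with FluxOr dye. Rate constants were normalized to DMSO controls.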
Menin MLL FP FL: inhibitors of human menin-MLL interaction, wild-type MLL peptide. Fluorescence polarization, fluorescein-MLL peptide displacement from menin. FP activity change, % at 61.4 µM. 290,000 tested, under 10 active; active means well fitted curve in the direction sought with a large enough effect in the polarisation, not every such curve was filed as active; inconclusive means small, poorly fitted or top-dose-only effect, or effect the other way, or a change in a side signal; inactive means no such curve, though single readings can be large or run the other way; the % refers to the polarisation; further: % of control where 0% means no effect
CXXC DNA block: MLL CXXC-DNA interaction inhibition; MLL-CXXC / FITC-HOXA9 DNA fluorescence polarization; Potency, µM (highest dose often 115 µM), without a hit: at the top dose activity change, negative = inhibition, usual class: inhibitors; actives 0.037% (n = 290,000); AID 2662; active means well fitted inhibition curve with a large enough effect in the polarisation, with a control signal flat, not every such curve was filed as active; inconclusive means small, poorly fitted or top-dose-only effect, or effect the other way, or a change in a side signal; inactive means no such curve, though single readings can be large or run the other way; the % refers to the polarisation; further: potency means the concentration at half of the fitted maximal effect
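Steps: dispense CXXC domain solution (7 uM) → pin compounds or unlabeled HOX-A9 DNA control → 5 min ambient → add FLSN-HOX-A9 solution (50 nM) → spin → 30 min ambient → fluorescence polarization. Tris pH 7.5/NaCl/DTT/BSA buffer.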
Menin-MLL TR inh: displaces Texas Red mutant MLL peptide from human menin; O00255; actives 0.23% (n = 270,000); Potency, µM (highest dose often 61.6 µM), inactives show top-dose FP activity change, negative = inhibition, actives largely listed as inhibitors; AID 1768; Menin + Texas Red MLL mutant peptide, fluorescence polarization; active means well fitted inhibition curve with a large enough effect in the polarisation, with a control signal flat, not every such curve was filed as active; inconclusive means small, poorly fitted or top-dose-only effect, or effect the other way, or a change in a side signal; inactive means no such curve, though single readings can be large or run the other way; the % refers to the polarisation; further: potency means the concentration at half of the fitted maximal effect; % of control where 0% means no effect
KCNH2 3.1 inh: blocks the human KCNH2 3.1 channel isoform; U2OS KCNH2 3.1, thallium flux FluxOr; stronger effect = lower value; AID 720553; activity change, % (tested at about 1.8 µM); actives 0.95% (n = 340,000);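 active means maximum activity change below -70%; inconclusive means maximum activity change from -70% to -50%; inactive means maximum activity change above -50%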;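 further: thallium influx rate constant from kinetic fluorescence after stimulation buffer; on the % scale 0 is the no-effect control and ±100 the full control effect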
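Thallium flux via FluxOr fluorescence (Red40 quencher, 45 min loading) in U2OS cells virally expressing the KCNH2 3.1 isoform (1.77 x 10^8 /mL virus, overnight at 37 C). Rate constants from 2-min kinetic reads post-stimulation, normalised to positive and negative controls.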
* marks the source's active call; other numbers are inactive results.

Results for CCCC[C@H](NC(=O)[C@H](CC(C)C)NC(=O)[C@@H](Cc1c[nH]c2ccccc12)NC(=O)[C@H](Cc1ccccc1)NC(=O)[C@@H](Cc1c[nH]c2ccccc12)NC(=O)[C@H](CC(N)=O)NC(=O)[C@@H](Cc1c(Cl)cccc1Cl)NC(=O)[C@@H]1CCCN1C(=O)[C@H](Cc1ccccn1)NC(=O)[C@@H]1CCCN1C(=O)[C@H](N)CCCCNC(=O)c1cccnc1)C(N)=O ?
Menin MLL FP FL: -0.2; Menin-MLL TR inh: -17.5%

What do the screens show for `COc1ccccc1C(=O)NC(=S)Nc1ccc(NC(=O)c2ccco2)cc1`?
KCNH2 WT inh: 10.7; Menin MLL FP FL: -2.7; CXXC DNA block: -0.7%; Menin-MLL TR inh: -20.1%; KCNH2 3.1 inh: -72.9*

How did COc1ccc(NC(=O)c2ccc(-c3ccc(-c4noc(C)n4)cc3C)cc2)cc1N1CCN(C)CC1 do in these assays?
KCNH2 WT inh: 8.3; Menin MLL FP FL: inconclusive; CXXC DNA block: inconclusive; Menin-MLL TR inh: inconclusive; KCNH2 3.1 inh: -86.7*

Results for Cc1nc(N2CCN(c3ccccn3)CC2)c2c(C)c(C(=O)Nc3ccc(F)cc3F)sc2n1 ?
KCNH2 WT inh: -15.3; Menin MLL FP FL: -0.9; CXXC DNA block: 6.8%; Menin-MLL TR inh: 10.4%; KCNH2 3.1 inh: -93.5*

How did O=C(O)C1=NN(c2cc(Cl)c(S(=O)(=O)O)cc2Cl)C(=O)C1 do in these assays?
KCNH2 WT inh: -1.1; KCNH2 3.1 inh: -4.1

What do the screens show for `Cc1ccc(C)c(NC(=O)c2cc(-c3ccccc3O)n[nH]2)c1`?
KCNH2 WT inh: -5.9; Menin MLL FP FL: -4.2; CXXC DNA block: 2.6%; Menin-MLL TR inh: inconclusive; KCNH2 3.1 inh: -80.8*

How did CC(Sc1nnc(COc2ccc(Cl)cc2)o1)C(=O)Nc1ccc(N2CCOCC2)cc1 (stereo not drawn) do in these assays?
KCNH2 WT inh: -0.4; KCNH2 3.1 inh: 5.9

How did O=C(Nc1ccnn1C1CCN(C/C=C/c2ccccc2)CC1)c1ccccc1 do in these assays?
KCNH2 WT inh: -90.9*; Menin MLL FP FL: -1.1; CXXC DNA block: 2.2%; Menin-MLL TR inh: -21.2%; KCNH2 3.1 inh: -90.8*

What do the screens show for `Cc1ccc(S(=O)(=O)Nc2cc(-c3ccc(Cl)cc3)nn2C)cc1`?
KCNH2 WT inh: -17.6; Menin MLL FP FL: 1.0; CXXC DNA block: 0.3%; KCNH2 3.1 inh: -173.8*

What do the screens show for `CCN(CC)c1nc2ccccc2n2cnnc12`?
KCNH2 WT inh: 1.9; Menin MLL FP FL: 0.4; CXXC DNA block: -0.6%; Menin-MLL TR inh: -1.3%; KCNH2 3.1 inh: 10.1

How did Cc1c(C(=O)N2CCN(S(=O)(=O)c3ccccc3)CC2)oc2ccc(Br)cc12 do in these assays?
KCNH2 WT inh: -3.6; KCNH2 3.1 inh: -1.5

Results for CCOc1ccc(S(=O)(=O)N2CCC(C(=O)OC(C)C(=O)NC3CCCCC3C)CC2)cc1 (stereo not drawn) ?
KCNH2 WT inh: -203.0*; KCNH2 3.1 inh: -144.3*

How did COc1ccc([C@H]2[C@@H](C#N)[C@H](C#N)N3CCCN23)cc1 do in these assays?
KCNH2 WT inh: 1.1; Menin MLL FP FL: 6.4; CXXC DNA block: -2.8%; Menin-MLL TR inh: -1.0%; KCNH2 3.1 inh: -98.4*

Results for CCOC(=O)C1=C(C)N=C2SC(C)C(=O)N2C1c1ccccc1 (stereo not drawn) ?
KCNH2 WT inh: -8.5; Menin MLL FP FL: -2.0; CXXC DNA block: 6.9%; Menin-MLL TR inh: -11.4%; KCNH2 3.1 inh: -93.9*

How did O=c1[nH]c(CN2CCN(C/C=C/c3ccccc3)CC2)nc2cc(Cl)ccc12 do in these assays?
KCNH2 WT inh: -110.2*; Menin MLL FP FL: 1.5; CXXC DNA block: 4.7%; Menin-MLL TR inh: 12.7%; KCNH2 3.1 inh: -99.2*

How did COc1ccccc1CNC(=O)COC(=O)c1cc2ccccc2o1 do in these assays?
KCNH2 WT inh: 7.9

How did CSc1nnc(-c2cnccn2)n1C do in these assays?
KCNH2 WT inh: -14.5; Menin MLL FP FL: -1.7; CXXC DNA block: -3.1%; Menin-MLL TR inh: 0.8%; KCNH2 3.1 inh: -96.9*

How did CC(NC(=O)c1cccs1)c1ccccc1 (stereo not drawn) do in these assays?
KCNH2 WT inh: 5.6; KCNH2 3.1 inh: -95.1*

Results for C/C(=N/NC(=O)CN1CCN(Cc2ccccc2)CC1)c1ccc([N+](=O)[O-])cc1 ?
KCNH2 WT inh: -10.8; Menin MLL FP FL: -0.1; CXXC DNA block: -12.8%; KCNH2 3.1 inh: -79.1*

Results for COC(=O)[C@@]12CCCCN1[C@H](c1ccc(-c3ccc(F)cc3)c(OC)c1)[C@H]1C(=O)N(C)C(=O)[C@H]12 ?
KCNH2 WT inh: -7.1; KCNH2 3.1 inh: -94.8*

Results for O=C(c1ccccc1)N1CCc2[nH]nc(-c3ccccc3)c2C1 ?
KCNH2 WT inh: -14.3; CXXC DNA block: 1.7%; KCNH2 3.1 inh: -93.6*

How did O=C(Nc1ccccc1C(=O)N1CCCC1)c1ncoc1-c1cccc(Cl)c1 do in these assays?
KCNH2 WT inh: -5.5; Menin MLL FP FL: -4.4; CXXC DNA block: -3.4%; Menin-MLL TR inh: -4.2%; KCNH2 3.1 inh: -10.0

Results for COC(=O)c1c(C)[nH]c(C(=O)COC(=O)Cn2cc(C(F)(F)F)ccc2=O)c1C ?
KCNH2 WT inh: -23.7; KCNH2 3.1 inh: 2.6

What do the screens show for `COc1ccc(N(CC(=O)NCCSc2ccccn2)S(=O)(=O)c2ccccc2)c(OC)c1`?
KCNH2 WT inh: -2.9; Menin MLL FP FL: -0.3; CXXC DNA block: -11.3%; Menin-MLL TR inh: inconclusive; KCNH2 3.1 inh: 0.1

Results for CCOC(=O)N1CCN(C(=O)c2ccc(N3CC4CC(C3)c3cccc(=O)n3C4)c(NC(=O)c3ccc(F)cc3)c2)CC1 (stereo not drawn) ?
KCNH2 WT inh: -162.9*; Menin MLL FP FL: 0.0; CXXC DNA block: 9.5%; Menin-MLL TR inh: -13.0%; KCNH2 3.1 inh: 1.8

How did O=C(CN(Cc1ccccc1)S(=O)(=O)c1ccccc1)NC1CC1 do in these assays?
KCNH2 WT inh: -159.1*; Menin MLL FP FL: -1.5; CXXC DNA block: 0.3%; Menin-MLL TR inh: -2.7%; KCNH2 3.1 inh: -0.6

How did Cc1ccc(Nc2nc(N)nc(CN3CCN(Cc4ccc5c(c4)OCO5)CC3)n2)cc1Cl do in these assays?
KCNH2 WT inh: -90.0*; Menin MLL FP FL: -1.5; CXXC DNA block: 1.8%; Menin-MLL TR inh: 5.4%; KCNH2 3.1 inh: -91.8*

Results for COc1cc(NC(=O)c2ccccc2)c(C)cc1NC(=O)CC(CC(=O)O)c1ccccc1 (stereo not drawn) ?
KCNH2 WT inh: -7.6; Menin MLL FP FL: 1.6; CXXC DNA block: 7.4%; Menin-MLL TR inh: 2.8%; KCNH2 3.1 inh: -13.3

How did Cc1ccc(S(=O)(=O)N2CCN(C(=O)c3ccc(-n4cncn4)c([N+](=O)[O-])c3)CC2)c(C)c1 do in these assays?
KCNH2 WT inh: 20.6; KCNH2 3.1 inh: -11.5

What do the screens show for `COc1ccc(OC)c(N)c1`?
KCNH2 WT inh: 1.0; Menin MLL FP FL: -9.1; CXXC DNA block: 0.6%; Menin-MLL TR inh: 25.1µM*; KCNH2 3.1 inh: 13.3

How did CCc1ccc(CN2CCCC(CNS(=O)(=O)c3ccc(OC)cc3)C2)cc1 (stereo not drawn) do in these assays?
KCNH2 WT inh: -26.5; Menin MLL FP FL: -3.7; CXXC DNA block: 0.8%; Menin-MLL TR inh: inconclusive; KCNH2 3.1 inh: -70.6*
